Out of some 320,000 compounds screened, about 2,100 (0.66%) were called active. About 53% were inconclusive and are not listed. Calls come from the whole dose curve; as a rule, active = well fitted inhibition curve with a large enough effect in the signal ratio, with a control signal flat (not every such curve was filed as active); inconclusive = small, poorly fitted or top-dose-only effect, or effect the other way, or a change in a side signal; inactive = flat fitted curve, though single readings scatter; the % refers to the signal ratio. The entries come from a sample that favours actives as a whole.
Test: qHTS Assay for Lipid Storage Modulators in Drosophila S3 Cells;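 for cell number change: cells counted by Cell Tracker Red CMTPX staining in the red channel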; for lipid storage change, negative = inhibition: % is set by controls: 0 for no effect and ±100 for the full control effect
Conditions: BODIPY lipid droplet fluorescence, 18-24 h, cells fed with added oleic acid; cell number change: measured here: cell count max response; series mostly up to 46.1 µM
Text: NIH Molecular Libraries Probe Production Centers Network [MLPCN] NIH Chemical Genomics Center [NCGC] MLPCN Grant: 1 R03 MH085686-01 Assay Submitter (PI): Beller, Mathias; Max-Planck-Institut fur Biophysikalische Chemie NCGC Assay Overview: Storing lipids as a reservoir for energy or the anabolism of elementary metabolites is a common feature of probably all cells and is conserved from bacteria to humans. The universal cellular lipid storage organelle is the so-called lipid storage droplet (LD). Although ubiquitous, LDs share a simple structure composed of a hydrophobic core that harbors the storage lipids, which is shielded by a droplet-specific phospholipid monolayer to which proteins are attached. The current model of LD biogenesis involves an incorporation of the lipid core into the membrane leaflets of the endoplasmic reticulum (ER) followed by a subsequent budding-like maturation of a LD, which ultimately pinches off. Once released, LD volume can increase by localized lipogenesis or fusion of existing droplet. Storage lipids are re-mobilized enzymatically by lipase activity. Lipase regulation in the adipocyte is heavily studied and involves multiple components including catecholamine signaling, the LD-associated proteins Perilipin and comparative gene identification (CGI-58) and at least two lipases named hormone sensitive lipase (HSL) and adipocyte triglyceride lipase (ATGL). LD regulation outside of the adipocyte is poorly understood and only few components are known. However, there is an urgent need to learn more about ectopic fat depots as mislocalized storage of lipids, for example in the liver or muscle, is an eminent health problem associated with insulin resistance or the metabolic syndrome. We developed a laser-scanning cytometer assay to enable 1,536-well screening and combined the results of the small molecules screen with an RNAi database based on lipid storage.
Triacsin C (Sigma-Aldrich T-4540), an inhibitor of long-chain fatty acyl CoA synthetase that blocks synthesis of triglycerides, was used as a positive control for lipid under-storage. A total of 23 nL of compound solution of different concentrations were transferred to the assay plates using a Kalypsys pin tool equipped with a 1,536-pin array containing 10-nL slotted pins (FP1S10, 0.457-mm diameter, 50.8 mm long; V&P Scientific). One microliter of oleic acid (400 uM) was added, and the plate was lidded with stainless steel rubber gasket lined lids containing pinholes. […] Fluorescence was detected by excitation of the fluorophores with a 488-nm laser on an Acumen Explorer (TTP Lab Tech). The total intensity in channel 2 (500-530 nm) reflected lipid droplet accumulation. Cells were detected using channel 3 (575-640 nm) with 5-um width and 100-um depth filters. The ratio of the number of objects in PMT channel 2 over the number of objects in PMT channel 3 was also calculated. Percent activity was computed relative to an internal control (100% inhibited lipid droplet deposition due to the presence of 20 uM Triacsin C), which was added to 32 wells/plate.
Potency is the fitted concentration of half-maximal effect.

Row | Structure (SMILES) | Potency | cell number change | lipid storage change, negative = inhibition
1 | COc1cccc(NC(=O)C2CCC(CNC(=O)[C@@H]3Cc4ccccc4CN3)CC2)c1 (stereo partly drawn) | inactive | 0.236% | 
2 | CCNc1oc(/C=C/c2ccc(OCC)cc2)nc1C#N | inactive | -11.4% | 
3 | COc1cc(NC2CCCCC2O)c2nc(-c3ccc(Cl)cc3)ccc2c1 (stereo not drawn) | 14.6 µM (active) | -29.8% | 
4 | CCCCC[C@]12Cc3cc(OC)c(OC)cc3C(O1)c1c(cc(C)n(-c3ccccc3)c1=O)O2 |  | -8.82% | -5.41% [at 9.22 µM] (inactive)
5 | Cn1ncc(N=Cc2ccccc2[N+](=O)[O-])c1C(N)=O | inactive | -4.8% | 
6 | Cc1ccc(-n2ncc3c(=O)[nH]c(SCC(=O)N4CCCc5ccccc54)nc32)cc1 | inactive |  | 
7 | N=c1c(C(=O)NCc2ccco2)cc2c(=O)n3ccccc3nc2n1C1CCCC1 | 0.651 µM (active) | 10.3% | 
8 | Cc1ccc(-n2c(SCC(=O)O)nc3sc4c(c3c2=O)CCCC4)cc1 | inactive | 9.08% | 
9 | O=C(NCc1ccccc1Cl)c1cnccc1C(F)(F)F | inactive | 0.794% | 
10 | COc1ccc(NC(=O)C2CC(c3c(F)cccc3Cl)=NO2)cc1OC (stereo not drawn) | inactive | -11.7% | 
11 | CNc1nc(N)nc(-c2cc(Cl)ccc2OC)n1 | inactive | -0.358% | 
12 | CCCN(CC(=O)Nc1ccccc1OC)C(=O)Cc1ccccc1F | inactive | 20.6% | 
13 | CC(C)CC(c1nnnn1C1CCCC1)N1CCN(C(=O)c2ccco2)CC1 (stereo not drawn) | inactive | -2.29% | 
14 | CC(C)CCNC(=O)C1CCC(=O)N1CCc1ccccc1 (stereo not drawn) | inactive | 19.8% | 
15 | CCCCCCSc1ccc([C@@H]2[C@H]3C(=O)N(C)C(=O)[C@H]3[C@]3(C(=O)OC)CCCCN23)cc1 | 20.6 µM (active) |  | 
16 | S=C(c1cn(Cc2ccccc2)c2ccccc12)N1CCOCC1 | inactive | 4.05% | 
17 | COc1ccc2sc(-c3ccccc3OC)c(C#CCCO)c2c1 | inactive | -1.81% | 
18 | Oc1cccc(CCC2CCCCN2Cc2cn[nH]c2-c2ccc3c(c2)OCO3)c1 (stereo not drawn) | inactive | 7.37% | 
19 | Cc1coc2c(C)c3oc(=O)c(CCC(=O)NCCC(=O)O)c(C)c3cc12 | inactive | 7.91% | 
20 | O=[N+]([O-])c1cccc(-c2nnc3n2CCCCC3)c1 | inactive | 8.75% | 
21 | COc1ccc(N(C(=O)Cn2nnc(-c3ccc(F)cc3)n2)C(C)C(=O)NC2CCCC2)cc1 (stereo not drawn) | 1.3 µM (active) | 10.5% | 
22 | CC(C)[C@H](NC(=O)c1ccco1)C(=O)NCc1ccccc1 | inactive | 17.1% | 
23 | CC1CC1C(=O)Nc1nc(-c2ccccn2)cs1 (stereo not drawn) | inactive |  | 
24 | CC(=O)Nc1ccccc1NC(=O)C/C(C)=N/NC(=O)C1CCCCC1 | inactive | -3.17% | 

Row | Structure (SMILES) | Potency | cell number change | lipid storage change, negative = inhibition
25 | CC1CC(C)CN(CCCNC(=O)C2CCCN(c3ncnc4c3nc3n4CCCCC3)C2)C1 (stereo not drawn) | inactive | 27% | 
26 | COc1ccc(CCN(C)C(=O)c2cc(=O)c3ccccc3o2)cc1OC | 0.731 µM (active) | -2.86% | 
27 | CCCn1c(SCCN2CCOCC2)nc2c1c(=O)n(C)c(=O)n2C | inactive |  | 
28 | Cc1cc(C)c(NC(=S)N2CCC(N(C)CC3CCCO3)CC2)c(C)c1 (stereo not drawn) | 25.9 µM (active) | 6.74% | 
29 | CCOc1ccc(-n2ccc(=O)c(C(=O)Nc3ccc(S(=O)(=O)Nc4nccs4)cc3)n2)cc1 | inactive | -6.87% | 
30 | O=C(c1ccc(-c2ccccc2)cc1)N1CCN(Cc2ccccn2)CC1 | inactive | -0.729% | 
31 | COCC(C)NS(=O)(=O)c1ccc(C(=O)NCCCn2ccc3ccccc32)cc1 (stereo not drawn) | inactive | -2.38% | 
32 | Cc1ccc(NS(=O)(=O)c2ccc(Cl)s2)cc1S(=O)(=O)N(C)C | inactive | 9.65% | 
33 | CC(=O)Nc1ccc(NC(=O)CSc2nnc(C3CC3)n2C)cc1 | inactive | -6.84% | 
34 | O=C(c1ccc([N+](=O)[O-])o1)N1CCN(Cc2ccccc2)CC1 | 25.9 µM (active) | -14.3% | 
35 | COc1ccc(C2(c3ccc(OC)cc3)NC(=O)N(CC(=O)Nc3ccccc3)C2=O)cc1 | inactive | 10.9% | 
36 | CN(C)S(=O)(=O)c1ccc(C(=O)Nc2ccc(S(=O)(=O)NC3=NCCCCC3)cc2)cc1 | inactive |  | 
37 | CCOC(=O)Cc1cc(=O)n2[nH]c(C)c(-c3ccc(Cl)cc3)c2n1 | inactive | -27.5% | 
38 | O=C(CN1CCN(S(=O)(=O)c2ccccc2)CC1)Nc1ccc(Cl)c(Cl)c1 | inactive | 16.9% | 
39 | O=C1CC2(CCN(C(=O)c3ccc(Br)cc3)CC2)Oc2ccccc21 | inactive | -15.2% | 
40 | CCC(=O)Nc1nnc(SCCOC)s1 | inactive |  | 
41 | CC(C)(C)N(Cc1ccccc1)C(=O)COC(=O)c1ccc([N+](=O)[O-])o1 | 11.6 µM (active) | -25.7% | 
42 | O=C(c1ccccc1Oc1ccccc1)N1CCN(c2ccc(F)cc2)CC1 | inactive | 14.1% | 
43 | CCCS(=O)(=O)Nc1cccc(-c2cn3c(n2)SCC3)c1 | inactive | -21.2% | 
44 | CN(CCc1ccccn1)Cc1ccc(Cl)c(Cl)c1 | inactive | -4.68% | 
45 | CCOc1ccc2ccccc2c1/C=N/NC(=O)c1ccncc1 | inactive | 6.87% | 
46 | CC(C)(C)c1nc(CN2CCCCC2)cc(CN2CCCCC2)c1O | 20.6 µM (active) | -1.12% | 
47 | Cc1nc(SCC(=O)N(C)Cc2ccco2)c2c(C)c(C)sc2n1 | inactive | -25.2% | 

From PubChem BioAssay AID2685 (National Center for Advancing Translational Sciences (NCATS), 2010)
